{
  "source": "paper PMC4336329",
  "about": "(PLoS ONE, 2015)",
  "note": "Hit rate of the full screen: of about 310,000 compounds, about 14,000 (4.5%) showed an effect of 50% or more. Effects have a minus sign here. This excerpt belongs to a sample that is enriched for strong results.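 Further: peak tail current of the secondary pulse compared with the same well before compound.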",
  "data": [
    {"molecular_target": "human ether-à-go-go-related gene (hERG) potassium channel (human, UniProt Q12809)", "sequence (Q12809 whole entry, looked up)": "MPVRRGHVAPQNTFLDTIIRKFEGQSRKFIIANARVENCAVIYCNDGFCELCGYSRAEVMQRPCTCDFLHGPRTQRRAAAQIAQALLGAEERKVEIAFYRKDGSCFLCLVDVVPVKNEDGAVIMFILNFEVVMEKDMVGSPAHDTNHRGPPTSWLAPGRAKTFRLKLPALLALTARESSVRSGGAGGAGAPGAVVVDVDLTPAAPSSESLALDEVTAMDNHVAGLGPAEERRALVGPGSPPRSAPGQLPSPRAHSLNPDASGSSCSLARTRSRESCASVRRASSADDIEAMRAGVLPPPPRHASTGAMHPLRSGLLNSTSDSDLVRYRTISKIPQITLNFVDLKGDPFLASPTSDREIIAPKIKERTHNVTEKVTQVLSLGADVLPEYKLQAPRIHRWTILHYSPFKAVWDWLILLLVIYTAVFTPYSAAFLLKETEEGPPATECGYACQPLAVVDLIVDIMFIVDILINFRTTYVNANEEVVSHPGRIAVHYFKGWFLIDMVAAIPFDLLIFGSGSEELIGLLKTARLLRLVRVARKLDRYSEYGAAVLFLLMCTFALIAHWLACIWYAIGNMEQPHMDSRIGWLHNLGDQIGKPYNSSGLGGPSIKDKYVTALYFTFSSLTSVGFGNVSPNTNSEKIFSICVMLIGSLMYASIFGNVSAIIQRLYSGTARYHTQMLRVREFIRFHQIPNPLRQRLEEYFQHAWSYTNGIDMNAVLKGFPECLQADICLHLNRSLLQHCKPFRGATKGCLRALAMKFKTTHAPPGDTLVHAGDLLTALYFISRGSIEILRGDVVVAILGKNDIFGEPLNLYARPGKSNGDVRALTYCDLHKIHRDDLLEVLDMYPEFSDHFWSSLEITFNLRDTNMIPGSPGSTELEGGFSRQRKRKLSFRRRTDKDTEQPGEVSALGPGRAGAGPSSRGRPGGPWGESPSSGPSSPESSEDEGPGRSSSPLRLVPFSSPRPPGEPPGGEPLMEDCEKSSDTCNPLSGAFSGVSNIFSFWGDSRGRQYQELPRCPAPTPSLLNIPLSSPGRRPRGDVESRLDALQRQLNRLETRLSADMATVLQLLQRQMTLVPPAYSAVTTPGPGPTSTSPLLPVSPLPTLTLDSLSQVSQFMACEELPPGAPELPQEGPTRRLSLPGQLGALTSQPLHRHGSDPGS", "experiment": "primary screen, population patch clamp on CHO cells stably expressing hERG; higher = less effect of the substance", "units": {"hERG current change (%, negative = inhibition) at 10uM": "%"}, "values": [
      {"compound": "CCOc1ccc2oc(C(=O)NC3CCN(Cc4ccccc4)CC3)c(C)c2c1.Cl", "hERG current change (%, negative = inhibition) at 10uM": -15.1},
      {"compound": "COc1ccc(NC(=O)c2ccc(Cl)c(S(=O)(=O)N3CCc4ccccc4C3)c2)cn1", "hERG current change (%, negative = inhibition) at 10uM": -46.8},
      {"compound": "Nc1nn(S(=O)(=O)c2ccccc2)cc1-c1ccc([N+](=O)[O-])cc1", "hERG current change (%, negative = inhibition) at 10uM": -9.96},
      {"compound": "O=C(NCC(c1ccco1)N1CCCC1)c1cc2cc(Cl)ccc2o1", "note": "(stereo not drawn)", "hERG current change (%, negative = inhibition) at 10uM": -67.7},
      {"compound": "COc1ccc(CCNC(=O)NC2CCCCC2)cc1OC", "hERG current change (%, negative = inhibition) at 10uM": 8.03},
      {"compound": "CC1(C)CC(=O)C=C(C(=O)NC2CCCc3c2cnn3-c2cc(F)cc(F)c2)O1", "note": "(stereo not drawn)", "hERG current change (%, negative = inhibition) at 10uM": -2.03},
      {"compound": "O=C(NCC1CC1)[C@@H]1C[C@H]1[C@@H](NP(=O)(c1ccccc1)c1ccccc1)c1ccccc1", "hERG current change (%, negative = inhibition) at 10uM": -13.9},
      {"compound": "Cc1nn(C)c(Oc2cccc(Cl)c2)c1C#N", "hERG current change (%, negative = inhibition) at 10uM": 8.31},
      {"compound": "C=CCN1C(=O)CSc2ccc(C(=O)NCc3ccc(F)cc3)cc21", "hERG current change (%, negative = inhibition) at 10uM": -21.3},
      {"compound": "COc1cc2c(cc1OC)CN(C(=O)C(C)(C)C)CC2", "hERG current change (%, negative = inhibition) at 10uM": 17.6},
      {"compound": "Cc1ccc(Cl)cc1N1CCN(S(C)(=O)=O)CC1", "hERG current change (%, negative = inhibition) at 10uM": -5.31},
      {"compound": "CCOc1ccc2nc(NC(=O)CN3CCC(n4nnc5cc(F)ccc54)CC3)sc2c1", "hERG current change (%, negative = inhibition) at 10uM": -40.1},
      {"compound": "Clc1ccc(CN2CCC(c3nc4ccc(Cl)cc4[nH]3)CC2)cc1", "hERG current change (%, negative = inhibition) at 10uM": -80.7},
      {"compound": "COc1ccc(-n2nc3c(c2NC(=O)COc2cccc(OC)c2)CS(=O)(=O)C3)cc1", "hERG current change (%, negative = inhibition) at 10uM": -29.5},
      {"compound": "CCOc1ccc(C(=O)OC2CC3CCC(C2)N3C)cc1.Cl", "note": "(stereo not drawn)", "hERG current change (%, negative = inhibition) at 10uM": -30},
      {"compound": "O=C1OC(Nc2cc(Br)cc3cccnc23)c2ccccc21", "note": "(stereo not drawn)", "hERG current change (%, negative = inhibition) at 10uM": -9.92},
      {"compound": "C=CCc1cccc2cc(C(=O)NC)c(=O)oc12", "hERG current change (%, negative = inhibition) at 10uM": -5.8},
      {"compound": "Cc1ccc(C(=O)NC(=S)N2CCN(c3ccc([N+](=O)[O-])cc3)CC2)cc1", "hERG current change (%, negative = inhibition) at 10uM": -15.6},
      {"compound": "COc1cc(CNc2ccc(N3CCOCC3)cc2)cc(Br)c1OC", "hERG current change (%, negative = inhibition) at 10uM": -23.4},
      {"compound": "Cc1ccc(S(=O)(=O)NC(=O)COc2ccccc2C)c(C)c1", "hERG current change (%, negative = inhibition) at 10uM": -21.9},
      {"compound": "Nn1c(Nc2ccccc2)nc2ccccc2c1=O", "hERG current change (%, negative = inhibition) at 10uM": 14.2},
      {"compound": "Cc1cc(OCc2cc(C(=O)N(Cc3nccn3C)C(C)C)no2)cc(C)c1Cl", "hERG current change (%, negative = inhibition) at 10uM": -58.5},
      {"compound": "O=C(Nc1ccc(Oc2ccc(NC(=O)c3ccco3)c(NC(=O)c3ccco3)c2)cc1)c1ccco1", "hERG current change (%, negative = inhibition) at 10uM": -13.5},
      {"compound": "O=C(CSc1nc(Nc2ccccc2)nc(N2CCOCC2)n1)N1CCc2ccccc21", "hERG current change (%, negative = inhibition) at 10uM": -1.62},
      {"compound": "CC(C)N(Cc1nc(-c2ccccc2)no1)C(=O)c1ccc(Br)o1", "hERG current change (%, negative = inhibition) at 10uM": -18.8},
      {"compound": "COc1ccc(C2c3ccc4ccccc4c3Oc3ncn(CCN4CCOCC4)c(=N)c32)cc1", "note": "(stereo not drawn)", "hERG current change (%, negative = inhibition) at 10uM": -74.1},
      {"compound": "COc1ccc(NC(=O)COc2cccc(-n3cnnn3)c2)cc1Cl", "hERG current change (%, negative = inhibition) at 10uM": 24},
      {"compound": "O=C(NCCc1ccc(Cl)cc1)C1=CC=CN2CCS(=O)(=O)N=C12", "hERG current change (%, negative = inhibition) at 10uM": -9.31},
      {"compound": "CN(CCc1ccccn1)C(=O)CCC1CCCN(C(=O)NC2CCCCC2)C1", "note": "(stereo not drawn)", "hERG current change (%, negative = inhibition) at 10uM": 17.4},
      {"compound": "O=C(Cc1ccc(F)cc1)N1CCN(c2ccc([N+](=O)[O-])cc2)CC1", "hERG current change (%, negative = inhibition) at 10uM": -69.5},
      {"compound": "CSc1cccc(NC(=S)N(CCCN2CCCC2)Cc2cccs2)c1", "hERG current change (%, negative = inhibition) at 10uM": -63.7},
      {"compound": "CC(=O)C(C)Oc1ccc2c3c(c(=O)oc2c1)CCCCC3", "note": "(stereo not drawn)", "hERG current change (%, negative = inhibition) at 10uM": 2.1},
      {"compound": "CCc1nnc(NC(=O)CCC(=O)NC2CCCC2)s1", "hERG current change (%, negative = inhibition) at 10uM": -3.36},
      {"compound": "Cc1cc(C)c2cc(CN(CCN3CCCC3)C(=O)Nc3ccc(F)cc3)c(=O)[nH]c2c1", "hERG current change (%, negative = inhibition) at 10uM": -74.4},
      {"compound": "COC(=O)C(Cc1ccccc1)NC(=O)c1cc(=O)[nH]c2ccccc12", "note": "(stereo not drawn)", "hERG current change (%, negative = inhibition) at 10uM": 17.6},
      {"compound": "COC(=O)C1=C(C(=O)c2ccc(C)cc2)C(c2ccc(OC)c(OC)c2)n2nnnc2N1", "note": "(stereo not drawn)", "hERG current change (%, negative = inhibition) at 10uM": 3.59},
      {"compound": "CCOCCOC(=O)c1ccc(-n2cnc(C)n2)nc1", "hERG current change (%, negative = inhibition) at 10uM": 16.3},
      {"compound": "Cc1ccc(Nc2c3c(nc4ccccc24)CCC3)cc1.Cl", "hERG current change (%, negative = inhibition) at 10uM": -78.8},
      {"compound": "Cc1nonc1CC(=O)NC1CC(C)(C)Cc2c1cnn2-c1ccc(F)cc1", "note": "(stereo not drawn)", "hERG current change (%, negative = inhibition) at 10uM": -15.7},
      {"compound": "CC(C)(C)c1cc(C(F)(F)F)c(C#N)c(=O)[nH]1", "hERG current change (%, negative = inhibition) at 10uM": 25},
      {"compound": "CCCNC(=O)CSc1nccn1Cc1ccco1", "hERG current change (%, negative = inhibition) at 10uM": 0.203},
      {"compound": "CC(C)(C)OC(=O)N1CCC(c2c(C(=O)NCC3CCN(C4CCCC4)C3)cnn2-c2ccccc2)CC1", "note": "(stereo not drawn)", "hERG current change (%, negative = inhibition) at 10uM": -35.8},
      {"compound": "Cc1ccc2c(c1)C(c1ccc(F)cc1)N(C(=O)c1ccccc1Br)CC(=O)N2", "note": "(stereo not drawn)", "hERG current change (%, negative = inhibition) at 10uM": -16.1},
      {"compound": "Cc1ccc2oc(C(=O)N(Cc3ccc(N(C)C)cc3)CC3CCCO3)c(C)c2c1", "note": "(stereo not drawn)", "hERG current change (%, negative = inhibition) at 10uM": -14.8},
      {"compound": "Cc1cccc(Nc2nc3c(c(=O)n(C)c(=O)n3C)n2CC(O)CO)c1", "note": "(stereo not drawn)", "hERG current change (%, negative = inhibition) at 10uM": -0.943}
    ]}
  ]
}
